# Where “and” joins values, the source holds several entries; their conditions need not be identical. Equal values may be shown once. Calls of active or inactive are those of the source. How the source made its calls: active means hit-call score of the fitted dose curve at least 0.9, where 1 is the maximum; inactive means score below 0.9.
# Read-out: Collagen III, COL3A1 (gene 1281)
# Test: BSK_MyoF_CollagenIII: BioMAP Diversity Plus: MyoF Assay for Collagen III Biomarker Activity (AID 2284239)
# Details: primary human lung fibroblasts
# How it was run: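 Compounds are added to primary human lung fibroblasts and left for 24 hours. Collagen III is then quantified by ELISA. Analysis takes DMSO as baseline and fits increases in signal.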
SMILES,outcome,AC50
O=P(O)(O)CCC(F)(F)C(F)(F)C(F)(F)C(F)(F)C(F)(F)C(F)(F)F,inactive,–
O=S(=O)(O)C(F)(F)C(F)(F)C(F)(F)C(F)(F)C(F)(F)C(F)(F)C(F)(F)C(F)(F)C(F)(F)C(F)(F)F,inactive,–
O=C(O)CCC(F)(F)C(F)(F)C(F)(F)C(F)(F)C(F)(F)F,inactive,–
Clc1ccc(Nc2nnc(Cc3ccncc3)c3ccccc23)cc1,inactive,–
CC[N+](CC)(CC)Cc1ccccc1,inactive,–
CC(C)(C)c1ccc(O)c(O)c1,–,29.2 µM (active)
O=P(O)(O)CCC(F)(F)C(F)(F)C(F)(F)C(F)(F)C(F)(F)C(F)(F)C(F)(F)C(F)(F)F,inactive,–
C=CC(=O)OCCC(F)(F)C(F)(F)C(F)(F)C(F)(F)C(F)(F)C(F)(F)C(F)(F)C(F)(F)F,inactive,–
CN(CCO)S(=O)(=O)C(F)(F)C(F)(F)C(F)(F)C(F)(F)C(F)(F)C(F)(F)C(F)(F)C(F)(F)F,inactive,–
OCC(F)(F)C(F)(F)C(F)(F)C(F)(F)C(F)(F)C(F)(F)C(F)(F)C(F)(F)C(F)(F)C(F)(F)C(F)(F)F,inactive,–
CN(Cc1cnc2nc(N)nc(N)c2n1)c1ccc(C(=O)N[C@@H](CCC(=O)O)C(=O)O)cc1,inactive,–
Oc1cc2ccccc2cc1O,inactive,–
O=C(CC(=O)C(F)(F)C(F)(F)C(F)(F)F)c1cccs1,–,8.37 µM (active) and 7.86 µM (active)
CC1=NN(c2ccccc2)C(=O)C1,–,3.97 µM (active)
CCCCC(CC)C(=O)OCCOCCOCCOCCOC(=O)C(CC)CCCC (centres undefined),inactive,–
O=C(O)CCC(F)(F)C(F)(F)C(F)(F)C(F)(F)C(F)(F)C(F)(F)F,inactive,–
O=C(O)C(F)(F)OC(F)(F)C(F)(F)OC(F)(F)C(F)(F)OC(F)(F)C(F)(F)C(F)(F)C(F)(F)F,–,6.08 µM (active) and 4.89 µM (active)
Cc1ccc(C(=O)c2ccccc2)cc1,inactive,–

# System: not listed separately
# Test: CCTE_Mundy_HCI_hNP1_Casp3_7: CCTE's Caspase-Glo 3/7 Assay in human neuroprogenitor cells for Apoptosis, Mundy Lab (AID 2284240)
# Details: not given
# How it was run: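 Neuroepithelial-lineage stem cells from WA09 embryonic cells were treated with chemicals after 40–44 h of culture. Twenty-four hours later, caspase-3/7 activation was detected luminescently after a 30 min room-temperature reagent step, with DMSO as baseline.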
SMILES,outcome,AC50
O=P(O)(O)CCC(F)(F)C(F)(F)C(F)(F)C(F)(F)C(F)(F)C(F)(F)F,inactive,–
CC(=O)Nc1ccc(O)cc1,inactive,–
CC(C)c1c(C(=O)Nc2ccccc2)c(-c2ccccc2)c(-c2ccc(F)cc2)n1CC[C@@H](O)C[C@@H](O)CC(=O)O,–,12.1 µM (active)
O=C(CCCN1CCC(O)(c2ccc(Cl)cc2)CC1)c1ccc(F)cc1,–,70.7 µM (active)
O=P(O)(O)CCC(F)(F)C(F)(F)C(F)(F)C(F)(F)C(F)(F)C(F)(F)C(F)(F)C(F)(F)F,inactive,–
C=CC(=O)OCCC(F)(F)C(F)(F)C(F)(F)C(F)(F)C(F)(F)C(F)(F)C(F)(F)C(F)(F)F,inactive,–
OCC(F)(F)C(F)(F)C(F)(F)C(F)(F)C(F)(F)C(F)(F)C(F)(F)C(F)(F)C(F)(F)C(F)(F)C(F)(F)F,inactive,–
CN(Cc1cnc2nc(N)nc(N)c2n1)c1ccc(C(=O)N[C@@H](CCC(=O)O)C(=O)O)cc1,inactive,–
O=C1NS(=O)(=O)c2ccccc21,inactive,–
Nc1ccn([C@@H]2O[C@H](CO)[C@@H](O)C2O)c(=O)n1 (some centres undefined),–,0.207 µM (active)
O=C(CC(=O)C(F)(F)C(F)(F)C(F)(F)F)c1cccs1,inactive,–

# From PubChem BioAssay (EPA / NIEHS)
